Results published in PubChem BioAssay (NCATS).
Where “and” joins values, the source holds several entries; their conditions need not be identical. Equal values may be shown once. Inconclusive results are not listed. More than one record can exist for a structure, and the calls need not agree. Calls of active or inactive are those of the source. The call rests on the fitted dose curve; in most records, active means well fitted curve in the direction sought with a large enough effect; inconclusive means small, poorly fitted or top-dose-only effect, or another doubt; inactive means no such curve, though single readings can be large or run the other way.
On the % scale 0 is the no-effect control and ±100 the full control effect; potency means the concentration at half of the fitted maximal effect.

Experiment: qHTS Assay for Identifying Gametocytocidal Compounds (AID 743244);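 on max response: actives lower the fluorescent signal which means gametocytes are killed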
Settings: P. falciparum 3D7 stage III-V gametocytes, alamarBlue, 72 h; max response: stronger effect = lower value
From the text: Malaria cases and deaths have dropped 50% in 29 countries since 2000 due to the combined effects of long-lasting insecticidal bednets, indoor residual spraying, and artemisinin-based combination therapies (ACTs). This success has raised hopes for malaria eradication and consequently stimulated interest in developing new reagents that block gametocyte transmission such as novel and safe gametocytocidal drugs. However, previous drug development efforts have focused primarily on the asexual parasites that cause symptoms, but not malaria transmission. Consequently, patients can remain infectious for weeks after the clearance of asexual parasites and clinical symptoms. To be transmitted from person to person via a mosquito, the parasites must switch from asexual to sexual development and produce male and female gametocytes. Malaria gametocytes consist of five stages (I, II, III, IV and V). The late stage gametocytes (III, IV and V) are difficult to be cultured in vitro and the long lifespan of mature gametocytes allows them being transmitted from host to mosquitoes unless they are completely eliminated by gametocytocidal agents. To identify gametocytocidal compounds which are capable of killing late stage P. falciparum gametocytes, a high throughput gametocyte viability assay was employed. This assay uses oxidoreduction indicator, alamarBlue, as a general measure of metabolic activity of gametocytes. Within live cells, the nonfluorescent resazurin is reduced to resorufin, a bright red fluorescence dye. Fluorescence decreases upon treatment of gametocytocidal compounds. P. falciparum gametocyte (3D7 strain) was used in this study.
The 1536-well gametocycidal viability assay was based on the previous method of Tanaka et al. Stage III-V gametocytes were tested against three compound libraries, including 4265 compounds from NCGC pharmaceutical collection, 400 from Malaria Box library, and 550 from an internal collection of kinase inhibitors. Briefly, 2.5 ul/well incomplete medium was dispensed into each well of 1,536-well plates using the Multidrop Combi followed by 23 nl compound transferring using the NX-TR Pintool (WAKO Scientific Solutions, San Diego, CA). Then, 2.5 ul/well of gametocytes was dispensed with a seeding density of 20,000 cells/well using the Multidrop Combi. The assay plates were incubated for 72 h at 37C with 5% CO2. After addition of 5 ul/well of 2X AlamarBlue dye (Life Technologies, cat. no. DAL1100), the plates were incubated for 24 h at 37C with 5% CO2 and then were read in a fluorescence detection mode (Ex = 525 nm, Em = 598 nm) on a ViewLux plate reader (PerkinElmer).
With `CNCC(=O)c1ccc(O)c(O)c1` the max response was 39.9% (inactive).
In the case of `O=C(CCCN1CCC2(CC1)C(=O)NCN2c1ccccc1)c1ccc(F)cc1`, the max response is reported as -9.38% (inactive) and 8.83% (inactive).
In the case of `c1ccc(CN2CCNCC2)cc1`, the max response is reported as 8.43% (inactive).
In the case of `CCN(CCO)CCn1c(Cc2ccccc2)nc2c1c(=O)n(C)c(=O)n2C`, the max response is reported as 2.54% (inactive).
For `O=C1c2ccccc2C(=O)C1C(=O)C(c1ccccc1)c1ccccc1`, the max response was 4.31% (inactive).
For `CN=C1CN(O)C(c2ccccc2)=c2cc(Cl)ccc2=N1`, the max response was 7.17% (inactive).
In the case of `CN1C(=O)C(O)N=C(c2ccccc2)c2cc(Cl)ccc21` (stereo not given), the max response is reported as 6.95% (inactive).
In the case of `CC(C)c1c(CN(C)C(C)Cc2ccccc2)n(C)n(-c2ccccc2)c1=O` (stereo not given), the max response is reported as 12.8% (inactive).
For `CC(C)C[C@H](CN)CC(=O)O`, the max response was 2.29% (inactive).
With `C=CCC1([C@H](C)CCC)C(=O)NC(=O)NC1=O` the max response was -4.95% (inactive).
With `COc1cccc(C(=O)CCN[C@@H](C)[C@H](O)c2ccccc2)c1` the Potency was 31.6 µM (active).
For `CC(=O)NC1CCSC1=O` (stereo not given), the max response was -2.2% (inactive) and 7.47% (inactive).
With `NC(=O)CS(=O)C(c1ccccc1)c1ccccc1` (stereo not given) the max response was -2.53% (inactive).
In the case of `CNC(C)(C)Cc1ccccc1`, the max response is reported as 20.1% (inactive).
With `CC(=O)CC(c1ccccc1)c1c(O)c2ccccc2oc1=O` (stereo not given) the max response was 17.5% (inactive) and 36.1% (inactive).
For `CCOP(=S)(OCC)Oc1ccc2c(C)c(Cl)c(=O)oc2c1`, the max response was -0.845% (inactive).
In the case of `[N-]=[N+]=CC(=O)OC[C@H](N)C(=O)O`, the max response is reported as -0.674% (inactive).
For `COc1cccc([C@@]2(O)CCCC[C@@H]2CN(C)C)c1`, the max response was 5.95% (inactive).
In the case of `COC(=O)[C@@H](N)CCCN/C(N)=N/[N+](=O)[O-]`, the max response is reported as -0.272% (inactive).
With `CC(C)N(CCC(C(N)=O)(c1ccccc1)c1ccccn1)C(C)C` (stereo not given) the max response was 11.9% (inactive) and -6.08% (inactive) and 19.7% (inactive).
With `CN1C[C@H](C(=O)N[C@]2(C)O[C@@]3(O)[C@@H]4CCCN4C(=O)[C@H](Cc4ccccc4)N3C2=O)C=C2c3cccc4[nH]cc(c34)C[C@H]21` the Potency was 8.91 µM (active).
In the case of `NNc1ccccc1`, the max response is reported as -4.92% (inactive).
For `CCc1cc2c(s1)-n1c(C)nnc1CN=C2c1ccccc1Cl`, the max response was 2.24% (inactive).
For `CC(C)c1cccc(C(C)C)c1O`, the max response was -8.91% (inactive) and 15.4% (inactive).
With `CC1(C)C(C=C(Cl)Cl)C1C(=O)OC(C#N)c1cccc(Oc2ccccc2)c1` (stereo not given) the max response was -13.8% (inactive).
In the case of `CCN[C@@H](C)Cc1ccccc1`, the max response is reported as -4.1% (inactive).
For `CC(=O)OCC1=C(C(=O)O)N2C(=O)[C@@H](N)[C@H]2SC1`, the max response was -3.04% (inactive).
For `CC(C)C[C@H]1C(=O)N2CCC[C@H]2[C@]2(O)O[C@](NC(=O)[C@@H]3C=C4c5cccc6[nH]c(Br)c(c56)C[C@H]4N(C)C3)(C(C)C)C(=O)N12`, the Potency was 22.4 µM (active) and 1.26 µM (active).
For `CCCCCN(C)CCC(O)(P(=O)(O)O)P(=O)(O)O`, the max response was 17.4% (inactive) and 7.96% (inactive).
In the case of `CCOc1ccc(NS(=O)(=O)c2ccc(N)cc2)nn1`, the max response is reported as 42.3% (inactive).
For `CN1C(=O)COc2c(C(=O)NC3CN4CCC3CC4)cc(Cl)cc21` (stereo not given), the max response was 4.3% (inactive).
In the case of `CCOC(=O)C1=C(COCCN)NC(C)=C(C(=O)OC)C1c1ccccc1Cl` (stereo not given), the Potency is reported as 20 µM (active) and the max response is reported as -0.484% (inactive).
With `CCN(CC)CCc1c[nH]c2ccccc12` the max response was 14.8% (inactive).
For `COP(=S)(OC)Oc1ccc(SC)c(C)c1`, the max response was -2.21% (inactive).
For `Cc1ncsc1CCCl`, the max response was 5.08% (inactive) and 26.9% (inactive).
For `O=c1[nH]cnc2[nH]ncc12`, the max response was -1.56% (inactive).
For `C[C@]12CC[C@@H]3c4ccc(OC(=O)N(CCCl)CCCl)cc4CC[C@H]3[C@@H]1CC[C@@H]2OP(=O)(O)O`, the max response was 0.678% (inactive) and -5.22% (inactive).
In the case of `Oc1ccc(Cl)cc1`, the max response is reported as -8.53% (inactive).
With `CCC(C)(C)c1ccc(O)cc1` the max response was 15.1% (inactive).
